PLCb3 inh = human PLC-beta3 inhibitors, primary screen, biochemical, fluorescence. Purified PLC-beta3, fluorogenic substrate. inhibition, % at 12.2 µM. 1-phosphatidylinositol 4,5-bisphosphate phosphodiesterase beta-3 (Homo sapiens), Q01970. AID 720704, 2013. hit rate 0.18% among 370,000; in the data active = inhibition above about 11%;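 note: 0% = median of compound wells on plate and 100% = full blocker control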
ADAM17 inh = ADAM17 inhibitors, primary screen, biochemical, QFRET | AID 720648, 2013 | inhibition, % at 6.95 µM | hit rate 0.83% among 370,000 | recombinant ADAM17, EDANS/DABCYL FRET peptide cleavage;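 active = inhibition above the mean of compounds lying between control limits plus 3 SD, set per campaign, cut at about 8.5% in these data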;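 note: 0% = DMSO-only wells as the low control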
KLK7 zymogen act = proKLK7 zymogen activators, primary screen, biochemical, fluorescence intensity. hit rate 0.9% among 370,000. Kallikrein-7 (Homo sapiens), P49862. purified proKLK7, EDANS-DABCYL substrate fluorescence; 100% is mature enzyme control, 0% vehicle. activation, % at 7 µM;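 active = activation above the mean of all tested compounds plus 3 SD, computed per campaign excluding outliers beyond control limits, cut at about 13% in these data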
ADAM10 inh = human ADAM10 inhibitors, primary screen, biochemical, QFRET, HTS | recombinant ADAM10, EDANS/DABCYL FRET peptide cleavage, 3 h | inhibition, % at 7 µM | hit rate 0.62% among 370,000 | AID 720582, 2013;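 active = inhibition above a per-campaign cutoff equal to the mean of compounds falling between control-based bounds plus 3 SD, cut at about 20% in these data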;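 note: 0% = DMSO wells while the 100% control is not disclosed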
sPLA2-III inh = human group III sPLA2 inhibitors, primary screen, biochemical, QFRET, BODIPY PC-A2 liposome substrate | QFRET BODIPY PC-A2 liposome hydrolysis, fluorescence | inhibition, % at 12.2 µM | hit rate 0.56% among 370,000 | AID 743126, 2013;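 active = inhibition above mean plus 3 SD of compounds lying within the high and low control bounds, cut at about 19% in these data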;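 note: 0% = median of test compound wells and 100% = no enzyme DMSO wells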
PLC-gamma1 inh = PLC-gamma1 enzyme inhibitors, primary screen, biochemical, fluorescence, purified enzyme | 1-phosphatidylinositol 4,5-bisphosphate phosphodiesterase gamma-1 (Homo sapiens), P19174 | fluorogenic substrate | inhibition, % at 12.2 µM | hit rate 0.84% among 370,000; in the data active = inhibition above about 9.5%
proKLK7 act conf = proKLK7 zymogen activators, confirmation, biochemical, fluorescence intensity, triplicate. activation, % at 7 µM. shares compounds with KLK7 zymogen act. hit rate 68% among 3,200. purified proKLK7, EDANS-DABCYL substrate fluorescence; scaled: vehicle 0, mature enzyme 100. AID 686949, 2013;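 active = activation, as change over the incubation, above the mean of all tested compounds plus 3 SD, cut at about 13% in these data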
EDANS-DABCYL int = EDANS-DABCYL substrate optical interference, artefact control for kallikrein-7 zymogen activator project, biochemical, fluorescence intensity, high throughput. AID 686952, 2013. shares compounds with KLK7 zymogen act. no enzyme, 4 h; solvent 0%, active enzyme control 100%. hit rate 80% among 3,200. activation, % at 7 µM;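 active = activation above the all-compound mean plus 3 SD, ignoring values outside control-based bounds, cut at about 4.8% in these data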;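 note: value is the 4 h activation minus the activation read at time zero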
EDANS interf = EDANS fluorescence interference in dose response, no enzyme. EDANS-DABCYL peptide fluorescence interference. EC50, µM. shares compounds with KLK7 zymogen act. hit rate 20% among 250;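 active = compounds that raise the fluorescence signal in this interference counterscreen, with EC50 at or below 10 µM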;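 note: intact quenched peptide substrate alone read at 355 nm excitation and 520 nm emission; signal is fluorescence gain from T0 to T4 after four hours at room temperature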
* marks the source's active call; other numbers are inactive results. An excerpt weighted towards active compounds, which were near 3.4% of everything screened.

`Oc1ccccc1-c1nc(NCc2ccco2)c2ccccc2n1` gave PLCb3 inh -137, ADAM17 inh -1, KLK7 zymogen act 13*, ADAM10 inh 12, sPLA2-III inh -6, PLC-gamma1 inh -104, proKLK7 act conf 2 and EDANS-DABCYL int 13*.
For Cc1cc(=O)n2ccccc2c1C#N the results were PLCb3 inh inactive, ADAM17 inh inactive, KLK7 zymogen act 48*, ADAM10 inh inactive, sPLA2-III inh 0, PLC-gamma1 inh inactive, proKLK7 act conf 70* and EDANS-DABCYL int 70*.
CN(C)C=Nc1ccc2nc3c(cc2c1)[nH]c1ccccc13 was read as PLCb3 inh inactive, ADAM17 inh inactive, KLK7 zymogen act 49*, ADAM10 inh inactive, sPLA2-III inh 0, PLC-gamma1 inh inactive, proKLK7 act conf 50*, EDANS-DABCYL int 41* and EDANS interf >69.
`CCC(C)N=C1CC(C)(C)CC(=O)/C1=C(/O)Cc1ccccc1` (stereo not drawn) gave PLCb3 inh 5, ADAM17 inh -2, KLK7 zymogen act 0, ADAM10 inh -5, sPLA2-III inh -6 and PLC-gamma1 inh 0.
CCN1C(=O)c2cccc3c(S(=O)(=O)N4CCCC4C(=O)O)ccc1c23 (stereo not drawn) was read as PLCb3 inh inactive, ADAM17 inh -97, KLK7 zymogen act 37*, ADAM10 inh -214, sPLA2-III inh -1, PLC-gamma1 inh inactive, proKLK7 act conf 22* and EDANS-DABCYL int 24*.
Screening CCCC(=O)Nc1ccc(-c2cn3cccnc3n2)cc1 returned PLCb3 inh inactive, ADAM17 inh inactive, KLK7 zymogen act 58*, ADAM10 inh inactive, sPLA2-III inh 1, PLC-gamma1 inh inactive, proKLK7 act conf 67* and EDANS-DABCYL int 63*.
Screening Cc1cc(Nc2cccc(Br)c2)cc(=O)n1-c1cccc(Br)c1 returned PLCb3 inh -12, ADAM17 inh 3, KLK7 zymogen act 0, ADAM10 inh -1, sPLA2-III inh 0 and PLC-gamma1 inh -7.
Screening CCOC(=O)N1CCN(C(=O)Nc2ccc3nc(-c4ccccn4)c(-c4ccccn4)nc3c2)CC1 returned PLCb3 inh inactive, ADAM17 inh -137, KLK7 zymogen act 32*, ADAM10 inh -382, sPLA2-III inh 0, PLC-gamma1 inh inactive, proKLK7 act conf 32* and EDANS-DABCYL int 33*.
Clc1ccc2nc(N3CCNCC3)nc(-c3ccccc3)c2c1 was read as PLCb3 inh -271, ADAM17 inh -127, KLK7 zymogen act 16*, ADAM10 inh -491, sPLA2-III inh 15, PLC-gamma1 inh -205, proKLK7 act conf -6 and EDANS-DABCYL int -9.
`Cc1ccc(C(CNS(=O)(=O)c2ccc([N+](=O)[O-])cc2)N2CCN(C)CC2)cc1` (stereo not drawn) gave PLCb3 inh 3, ADAM17 inh -2, KLK7 zymogen act 0, ADAM10 inh -1, sPLA2-III inh -22 and PLC-gamma1 inh 6.
For CC(=O)Nc1cccc(Nc2nc(-c3ccccc3)nc3ccccc23)c1 the results were PLCb3 inh -316, ADAM17 inh -14, KLK7 zymogen act 19*, ADAM10 inh -45, sPLA2-III inh -33, PLC-gamma1 inh -230, proKLK7 act conf 4 and EDANS-DABCYL int 7.8*.
Cn1c(=O)c2c(-c3ccccc3)n(-n3cnnc3)cc2n(C)c1=O was read as PLCb3 inh -17, ADAM17 inh -4, KLK7 zymogen act 14*, ADAM10 inh -3, sPLA2-III inh 0, PLC-gamma1 inh -20, proKLK7 act conf 1 and EDANS-DABCYL int 6.8*.
`COc1ccc(OC)c(CN2CCN(Cc3cc(=O)oc4cc(O)ccc34)CC2)c1` gave PLCb3 inh inactive, ADAM17 inh inactive, KLK7 zymogen act 59*, ADAM10 inh inactive, sPLA2-III inh -17, PLC-gamma1 inh inactive, proKLK7 act conf 76* and EDANS-DABCYL int 75*.
For CCCCOC(=O)Oc1ccc2c(=O)c(Oc3cccc(C)c3)coc2c1 the results were PLCb3 inh inactive, ADAM17 inh -128, KLK7 zymogen act 43*, ADAM10 inh -432, sPLA2-III inh -12, PLC-gamma1 inh -472, proKLK7 act conf 85*, EDANS-DABCYL int 65* and EDANS interf 8.2*.
`COc1cc(/C=C/C(=O)O)cc(S(=O)(=O)Nc2ccccc2Oc2ccccc2)c1OC` gave PLCb3 inh -5, ADAM17 inh 0, KLK7 zymogen act 0, ADAM10 inh 5, sPLA2-III inh -3 and PLC-gamma1 inh 3.
Screening Cc1ccc(CNC(=O)CSc2nc3n[nH]c(C)c3c(=N)n2-c2cccc(C)c2)cc1 returned PLCb3 inh -18, ADAM17 inh -7, KLK7 zymogen act 13*, ADAM10 inh -29, sPLA2-III inh -6, PLC-gamma1 inh -8, proKLK7 act conf 28* and EDANS-DABCYL int 27*.
For CCOC(=O)COc1ccc2c(c1)C(=O)CC1(CCCCC1)O2 the results were PLCb3 inh inactive, ADAM17 inh -333, KLK7 zymogen act 24*, ADAM10 inh inactive, sPLA2-III inh -8, PLC-gamma1 inh inactive, proKLK7 act conf 14*, EDANS-DABCYL int 10* and EDANS interf >69.
Screening O=C(N[C@H](Cc1ccccc1)C(=O)NCc1ccco1)[C@H]1O[C@@H](n2ccc(=O)[nH]c2=O)[C@H](O)[C@@H]1O returned PLCb3 inh 4, ADAM17 inh -4, KLK7 zymogen act 1, ADAM10 inh -3, sPLA2-III inh 2 and PLC-gamma1 inh 3.
CCOC(=O)CNC(=O)c1cc2c(=O)[nH]c3ccc(C)cc3c2s1 was read as PLCb3 inh -81, ADAM17 inh -81, KLK7 zymogen act -5, ADAM10 inh -212, sPLA2-III inh 0 and PLC-gamma1 inh -56.
`CCCCN(CC)C(=O)c1cc2cc3ccc(OC)cc3nc2o1` gave PLCb3 inh -225, ADAM17 inh -372, KLK7 zymogen act 13*, ADAM10 inh inactive, sPLA2-III inh -13, PLC-gamma1 inh -192, proKLK7 act conf -5 and EDANS-DABCYL int 0.
